The assay concerns the target NADPH oxidase 5 (Homo sapiens) (UniProt Q96PH1). The experiment in a line: compounds shifting NOX5 Amplex Red fluorescence – cell-based, HEK293-NOX5, NOX inhibitor project, primary screen (AID 1161). To be noted: HEK293-NOX5, ionomycin, 45 min, higher = more signal.
Sequence of NADPH oxidase 5 (Homo sapiens) (Q96PH1 whole entry, looked up): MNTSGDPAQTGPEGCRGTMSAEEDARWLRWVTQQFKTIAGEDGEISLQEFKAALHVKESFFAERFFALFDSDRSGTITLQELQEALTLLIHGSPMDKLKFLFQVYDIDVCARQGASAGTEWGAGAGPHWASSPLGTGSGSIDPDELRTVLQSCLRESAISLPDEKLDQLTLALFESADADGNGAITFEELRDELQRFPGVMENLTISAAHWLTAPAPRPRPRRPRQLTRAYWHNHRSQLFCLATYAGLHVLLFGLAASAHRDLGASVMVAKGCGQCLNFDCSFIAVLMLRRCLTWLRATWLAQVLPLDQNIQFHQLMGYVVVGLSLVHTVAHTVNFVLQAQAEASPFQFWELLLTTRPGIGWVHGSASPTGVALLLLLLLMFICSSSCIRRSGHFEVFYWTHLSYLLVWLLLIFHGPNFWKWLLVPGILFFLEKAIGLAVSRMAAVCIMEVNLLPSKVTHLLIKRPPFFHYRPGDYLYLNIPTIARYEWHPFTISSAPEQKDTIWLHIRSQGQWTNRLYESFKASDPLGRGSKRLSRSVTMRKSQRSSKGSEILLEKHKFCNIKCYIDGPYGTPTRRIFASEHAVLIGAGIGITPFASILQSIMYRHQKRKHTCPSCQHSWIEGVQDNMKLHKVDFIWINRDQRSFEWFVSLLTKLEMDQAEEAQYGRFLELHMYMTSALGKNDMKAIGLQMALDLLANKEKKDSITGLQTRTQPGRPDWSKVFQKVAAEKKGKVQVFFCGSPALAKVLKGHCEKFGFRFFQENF
As to `CC(C)CNC(=O)[C@@]1(Cc2ccccc2I)c2ccccc2C(=O)N(Cc2ccccc2C(F)(F)F)[C@H]1c1ccc(CO)cc1`, the z-score was 0.401.

In the case of `C#CCOc1ccc(C[C@@H](C(=O)OC)N(CC#C)[C@@H](/C=C/C2CC2)[C@H](O)Cc2ccccc2)cc1`, the z-score was -0.732. On to `CCOC(=O)[C@H]1C/C=C/C[C@H](C(=O)OCC)C(=O)O[C@H]2[C@@H](OC)O[C@H](CO)[C@@H](OC(=O)c3ccc(Br)cc3)[C@@H]2OC1=O`, for which the z-score is -1.24.

On to `O=C1[C@@]23C=C(Br)[C@H](C[C@@H]2COC3)[C@]12CO2`, for which the z-score is -4.05. With `O=C1NC(=O)C2C1C=CC(C(O)c1ccc(-c3ccccc3)s1)N2Nc1ccc(Cl)cc1Cl` (stereo not given) the figure was -0.664. To `C=C(C(=O)CC[C@H](OC(C)=O)c1ccccc1OCCO)C(C)C` belongs -3.36. With `O=C1C2C=CC(C(O)COCc3ccccc3)N(Nc3ccc([N+](=O)[O-])cc3)C2C(=O)N1c1ccccc1` (stereo not given) the figure was 0.629; with `COCC(=C=CC[C@H](O)c1cccc(OCCO)c1)CCO`, -0.539; with `NCCCCCCNC(=O)[C@H]1C[C@H]2C(=O)N[C@@H](Cc3ccccc3)C(=O)N2[C@H]1c1cccc(OCCO)c1`, 0.392.

With `CCCCCN1CC=CC23O[C@@H]4C=CCOC(=O)[C@@H]4[C@H]2C(=O)N(C(C)CO)[C@@H]3C1=O` (stereo not given in full), the z-score worked out at 0.938. With `CC(c1ccccc1)C(O)C1C=CC2C(=O)N(C)C(=O)C2N1NC(=O)OC(C)(C)C` (stereo not given) the figure was -1.2; with `COCCCNC(=O)[C@@H]1c2ccccc2C(=O)N(Cc2ccccc2)[C@H]1c1ccc(CO)cc1`, -2.19.

On to `COCCOC(=O)N1C(=O)[C@@]2(c3cc(C#CCCO)ccc31)[C@H](c1ccc(OCCO)cc1)N1[C@H](c3ccccc3)[C@H](c3ccccc3)OC(=O)[C@H]1[C@@H]2C(N)=O`, for which the z-score stood at 0.419.

For `COc1ccc(C(=O)Nc2ccc(CN3C(=O)[C@]4(O[C@H](CC(=O)N5CCC[C@H]5CO)[C@@H]([Si](C)(C)c5ccc(OC)cc5)[C@@H]4C)c4ccccc43)cc2)cc1`, the z-score worked out at 4.87. As to `C=CC[C@]1(C(N)=O)COC(c2ccc(OCCCO)cc2)=N1`, the z-score is -0.131.

With `COC(=O)[C@@]1(Cc2ccccc2)[C@H]2c3cc(C(=O)N(C)C)n(CCc4c[nH]c5ccc(O)cc45)c3C[C@H]2CN1C(=O)c1ccccc1`, the z-score is -2.41. To `COc1ccc(C#Cc2ccc3c(c2)[C@]2(C(=O)N3)[C@H](c3ccc(O)cc3)N3[C@H](c4ccccc4)[C@H](c4ccccc4)OC(=O)[C@H]3[C@@H]2C(=O)N2CCc3cc(OC)c(OC)cc3C2)cc1` belongs -0.568; to `O=C1OCCC=C[C@H]2OC34C=CCN(Cn5nnc6ccccc65)C(=O)[C@H]3N(CCO)C(=O)[C@@H]4C12` (stereo not given in full), 1.73; to `CC(C)Cc1ccc(CN2CC[C@@H](N)C2)cc1`, -1.29. `C[N+](C)(C)CCCCCCNC(=O)[C@H]1C[C@H]2C(=O)N[C@@H](Cc3ccccc3)C(=O)N2[C@H]1c1cccc(OCCO)c1`: the z-score was 1.13.

`CO[C@H]1O[C@H](CO)[C@@H](OC(=O)Nc2ccc(Oc3ccccc3)cc2)[C@H](OC(=O)Nc2ccc3c(c2)OCO3)[C@@H]1OC(=O)Nc1ccc2c(c1)OCO2`: the z-score is -0.967. As to `C=C(CCCC)/C(=C/C[C@@H](OC(C)=O)c1ccccc1OCCO)c1cc(C(=O)OC)ccc1OC`, the z-score was -1.36.

For the molecule `C=CCC(OC(C)=O)[C@@H]1[C@@H](N(Cc2cc3ccccc3o2)C(=O)Cc2ccc(OC)cc2)c2cc(OCCCO)ccc2N1C(=O)c1ccc2ccccc2c1` (stereo not given in full), the z-score came out at 1.14.

Turning to `O=C1C2C=CC(C(O)c3c(F)cccc3Cl)N(Nc3ccccc3F)C2C(=O)N1c1ccccc1` (stereo not given), the z-score was -2.84. With `CN(C)C(=O)[C@]1(Cc2ccccc2)N=C(c2ccc(OCCCO)cc2)O[C@@H]1c1ccccc1N=[N+]=[N-]` the figure was -1.36.
